Source: PubChem
Rows were chosen to be rich in hits. Some 9.2% of all compounds tested hit in one or more screens of this group.
ELG1 repair inh – inhibitors of ELG1-dependent DNA repair in HEK293T cells | HEK293T ELG1-luciferase reporter, luminescence, 16 h; DNA damage induced by 5-fluorouridine | Potency, µM (top dose mostly 46.1 µM), without a hit: at the top dose activity change, negative = inhibition, usual class: inhibitors | hit rate 2.3% among 330,000; note: % is set by controls: 0 for no effect and ±100 for the full control effect; nearly all actives have a fitted effect of over 55% in size
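Reporter activity after DNA damage by 5-fluorouridine is monitored. Compound-treated cells incubate 16 hr at 37 °C, then ONE-Glo is added for 30 min before luminescence reading.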
SMN2 splice up – SMN2 splice variant enhancement | HEK293 SMN2-luciferase splicing reporter, luminescence, 30-36 h | Potency, µM (titrated, usually from 46.1 µM), without a hit: at the highest dose activity change, positive = activation, usual class: activators | hit rate 2.8% among 210,000; note: % of control where 0% means no effect; nearly all actives have a fitted effect of over 55% in size
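HEK293 cells carry an SMN2 […]–luciferase reporter in which exon 7 inclusion puts luciferase in frame. Cells were plated 10-12 h before compound addition, then incubated 30-36 h at 37C. ONE-Glo luminescence was read; sodium butyrate at 4.5 mM final served as control.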
Rab9 prom act – activates the Rab9 promoter. hit rate 2.8% among 320,000. Potency, µM (titrated, usually from 9.22 µM), without a hit: top-dose activation, negative = inhibition, usual class: activators. Huh7 Rab9 promoter-luciferase reporter, luminescence, 24 h; note: % of control where 0% means no effect; nearly all actives have a fitted effect of over 60% in size
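Steps: seed 1500 Huh7 Rab9-luc cells per well, rest 2 h at 37 °C; add compound in DMSO; incubate 24 h; add luciferase reagent, 10 min ambient; read luminescence.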
NPC1 prom act – activates the NPC1 promoter; AID 485313; Huh7 NPC1 promoter luciferase reporter, 24 h; hit rate 2.4% among 320,000; Potency, µM (highest dose often 9.22 µM), for the others: top-dose activation, usual class: activators; note: % of control where 0% means no effect; nearly all actives have a fitted effect of over 60% in size
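Quantitative HTS used a cell-based reporter: Huh7 cells stably bearing the NPC1 promoter upstream of luciferase were treated with compounds for 24 h, and promoter activation was read as luminescence.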
FLuc counter – counter-screen for miR-21 project: firefly luciferase inhibitors or activators; P08659; purified FLuc, Km substrates, luminescence inhibition; Potency, µM (series often up to 57.5 µM), without a hit: at the highest dose activity change, negative = inhibition, usual class: inhibitors; hit rate 6.9% among 360,000; AID 588342;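 note: plate controls were vehicle for no effect and reference inhibitor for full effect; nearly all actives have a fitted effect of over 55% in size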
Target sequence (P08659 whole entry, looked up): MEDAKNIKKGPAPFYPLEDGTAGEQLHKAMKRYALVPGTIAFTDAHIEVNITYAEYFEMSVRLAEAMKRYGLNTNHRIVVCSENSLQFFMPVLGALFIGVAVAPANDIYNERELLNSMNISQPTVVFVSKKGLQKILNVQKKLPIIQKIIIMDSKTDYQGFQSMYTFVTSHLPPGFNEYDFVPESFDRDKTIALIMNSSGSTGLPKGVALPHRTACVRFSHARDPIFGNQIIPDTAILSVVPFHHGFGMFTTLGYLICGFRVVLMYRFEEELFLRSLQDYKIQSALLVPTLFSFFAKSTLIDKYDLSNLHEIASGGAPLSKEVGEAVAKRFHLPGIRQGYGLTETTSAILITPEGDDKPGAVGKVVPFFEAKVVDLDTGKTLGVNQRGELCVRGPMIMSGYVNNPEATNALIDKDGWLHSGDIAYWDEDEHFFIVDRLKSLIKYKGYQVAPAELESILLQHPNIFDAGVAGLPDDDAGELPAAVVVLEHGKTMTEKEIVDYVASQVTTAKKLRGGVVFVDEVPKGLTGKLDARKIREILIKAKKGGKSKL
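Biochemical qHTS of compounds, final roughly 60 µM downward over six points, against 10 nM purified firefly luciferase using Km concentrations of substrates (10 uM D-luciferin, 10 uM ATP) in Tris acetate pH 7.5 buffer; luminescence output.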
ELG1 genotox – inducers of genotoxicity in HEK293T ELG1-luciferase cells; HEK293T ELG1-luciferase reporter, luminescence, 16 h; hit rate 1.3% among 330,000; AID 504466; Potency, µM (series often up to 46 µM), for inactives: top-dose activity change, positive = activation, most hits filed as activators; note: % of control where 0% means no effect; nearly all actives have a fitted effect of over 60% in size
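ELG1-luciferase HEK293T cells, 2,000/well; compound pinned in; 16 hr, 37 °C, 5% CO2; ONE-Glo, 30 min RT; luminescence on CCD imager.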
Active calls of the source: *. Calls come from the whole dose curve; as a rule, active = well fitted curve in the direction sought with a large enough effect; inconclusive = small, poorly fitted or top-dose-only effect, or another doubt; inactive = no such curve, though single readings can be large; an effect the other way counts as inactive or inconclusive. Potency is the fitted concentration of half-maximal effect.

CC(=O)Cc1nsc(Nc2ccc3c(c2)OCCO3)n1 was read as ELG1 repair inh inconclusive, SMN2 splice up 12.6µM*, Rab9 prom act 3.98µM*, NPC1 prom act 3.55µM*, FLuc counter 23.9µM* and ELG1 genotox inconclusive.
Cc1csc(SCC(=O)Nc2cc(S(=O)(=O)N(C)C)ccc2C)n1 was read as ELG1 repair inh 1.6%, Rab9 prom act -2.3%, NPC1 prom act 0.3%, FLuc counter -2.1% and ELG1 genotox 1.5%.
COc1ccc(C2=NS(=O)(=O)N(C)C(C(=O)Nc3ccc4c(c3)OCO4)=C2)cc1OC was read as ELG1 repair inh -20.1%, Rab9 prom act -1.7%, NPC1 prom act 2.7%, FLuc counter inconclusive and ELG1 genotox -1.1%.
For NC(=O)CC(NC(=O)Cc1ccc(Br)cc1)c1ccc(N2CCc3ccccc3C2)c([N+](=O)[O-])c1 (stereo not given) the results were ELG1 repair inh -17.5%, Rab9 prom act -2.4%, NPC1 prom act 1.5%, FLuc counter -0.4% and ELG1 genotox -5.4%.
For O=C(NNC1=Nc2ccccc2SC1)c1cccc([N+](=O)[O-])c1 the results were ELG1 repair inh 16.4µM*, Rab9 prom act -0.4%, NPC1 prom act -2.5%, FLuc counter 1.9% and ELG1 genotox -9.3%.
For O=C(Cn1nnc(-c2cccs2)n1)N1CCOCC1 the results were ELG1 repair inh 22.3%, SMN2 splice up -1.3%, Rab9 prom act 3.6%, NPC1 prom act -2.5%, FLuc counter -0.1% and ELG1 genotox 12.6%.
For CCOc1ccc2[nH]c3c(N4CCN(C(=O)c5ccco5)CC4)ncnc3c2c1 the results were ELG1 repair inh -10.7%, Rab9 prom act -3.7%, NPC1 prom act -0.8%, FLuc counter inconclusive and ELG1 genotox -9.4%.
For COc1ccc2occ(C(=O)c3cccs3)c2c1 the results were ELG1 repair inh inconclusive, SMN2 splice up -12.4%, Rab9 prom act inconclusive, NPC1 prom act inconclusive, FLuc counter 6.01µM* and ELG1 genotox 6.51µM*.
Screening Clc1cccc(-c2cc3nc4c(c(NCc5ccco5)n3n2)CCCC4)c1 returned ELG1 repair inh inconclusive, SMN2 splice up inconclusive, Rab9 prom act 2µM*, NPC1 prom act 3.55µM*, FLuc counter 5.36µM* and ELG1 genotox 15.9%.
CC(=O)NC1C(c2nc3ccccc3s2)=C(c2ccccc2)C(=O)N1c1ccc(C)cc1 (stereo not given) was read as ELG1 repair inh inconclusive, SMN2 splice up 27.7%, Rab9 prom act 9.6%, NPC1 prom act -5.3%, FLuc counter 7.4% and ELG1 genotox 5.2%.
For O=[N+]([O-])c1ccc(/C=C/c2ccc3cccc(O)c3n2)cc1 the results were ELG1 repair inh inconclusive, Rab9 prom act inconclusive, NPC1 prom act inconclusive, FLuc counter 2.39µM* and ELG1 genotox inconclusive.
For COC(=O)CNc1nc(-c2ccncc2)nc2ccccc12 the results were ELG1 repair inh inconclusive, SMN2 splice up -2.9%, Rab9 prom act 2.0%, NPC1 prom act -3.3%, FLuc counter 1.1% and ELG1 genotox -0.6%.
Screening O=C(O)c1cc(N/N=C/C=C/c2ccccc2)ccc1Cl returned ELG1 repair inh inconclusive, SMN2 splice up 10µM*, Rab9 prom act 0.355µM*, NPC1 prom act 0.398µM*, FLuc counter 7.57µM* and ELG1 genotox 9.2µM*.
`CCCCCCCCCCn1c2c(c(=N)c3c1CCC3)CCC2` gave ELG1 repair inh inconclusive, SMN2 splice up -54.8%, Rab9 prom act -41.5%, NPC1 prom act -42.5%, FLuc counter 2.6% and ELG1 genotox -11.1%.
C=CCn1c(-c2ccccc2)nc2nc3ccccc3nc21 was read as ELG1 repair inh 3.3%, SMN2 splice up 4.2%, Rab9 prom act 4.2%, NPC1 prom act 11.8%, FLuc counter 16.9µM* and ELG1 genotox -5.5%.
For Cc1cc(=O)[nH]c2ccc(S(=O)(=O)NC3CCCCC3)cc12 the results were ELG1 repair inh inconclusive, Rab9 prom act -4.0%, NPC1 prom act -1.4%, FLuc counter 1.4% and ELG1 genotox 20.6µM*.
O=C(CC(C(=O)O)c1cccc(Cl)c1)c1ccccc1 (stereo not given) was read as ELG1 repair inh 0.9%, Rab9 prom act -10.9%, NPC1 prom act 0.2%, FLuc counter 1.7% and ELG1 genotox -0.5%.
For COc1ccc(C(=O)N2CCC3(CC2)CN(CC(C)C)C3)cc1 the results were SMN2 splice up 4.0%.
Screening Cc1cccc(C(=O)Oc2ccc(/C=N/NC(=O)c3ccc(O)cc3)cc2)c1 returned ELG1 repair inh -0.2%, Rab9 prom act 3.8%, NPC1 prom act -2.4%, FLuc counter inconclusive and ELG1 genotox 5.4%.
`CC(C)OCCOc1ccc2oc(-c3ccco3)cc(=O)c2c1` gave ELG1 repair inh inconclusive, Rab9 prom act inconclusive, NPC1 prom act inconclusive, FLuc counter 23.9µM* and ELG1 genotox 8.0%.
Screening COC(=O)c1scc(S(=O)(=O)C(C)C)c1N/N=C(\C#N)C(=O)c1ccc(Cl)cc1 returned ELG1 repair inh 13µM*, Rab9 prom act -2.1%, NPC1 prom act -2.9%, FLuc counter -2.3% and ELG1 genotox -18.2%.
`CCCOc1cccc(-c2nnc(NC(=O)c3ccco3)s2)c1` gave ELG1 repair inh 16.9%, Rab9 prom act 19.8%, NPC1 prom act -6.5%, FLuc counter 26.9µM* and ELG1 genotox inconclusive.
CC(=O)c1ccc(NC(=O)C2(c3ccccc3)CC2(Cl)Cl)cc1 (stereo not given) was read as ELG1 repair inh inconclusive, Rab9 prom act inconclusive, NPC1 prom act inconclusive, FLuc counter 26.9µM* and ELG1 genotox inconclusive.
`CC1(c2ccc3ccccc3c2)NC(=O)N(CC(=O)N2CCN(c3ccccc3O)CC2)C1=O` (stereo not given) gave ELG1 repair inh -21.4%, Rab9 prom act -2.6%, NPC1 prom act -4.0%, FLuc counter 4.6% and ELG1 genotox -22.1%.
`Cc1ccc(C(=O)CCC(=O)O)cc1` gave ELG1 repair inh 0.0%, SMN2 splice up -2.8%, Rab9 prom act -0.1%, NPC1 prom act 4.0%, FLuc counter 3.0% and ELG1 genotox -1.8%.
For O=[N+]([O-])c1nn(-c2ccc3c(c2)OCCO3)n(O)c1=NCc1ccc(F)cc1Cl the results were ELG1 repair inh inconclusive, SMN2 splice up 3.55µM*, Rab9 prom act 2.82µM*, NPC1 prom act inconclusive, FLuc counter inconclusive and ELG1 genotox inconclusive.
For CC(=O)Nc1ccc(-c2csc(Nc3cccc(C)n3)n2)cc1 the results were ELG1 repair inh inconclusive, Rab9 prom act 1.58µM*, NPC1 prom act 1.78µM*, FLuc counter 9.53µM* and ELG1 genotox 16.4%.
COc1ccc(-c2csc3ncnc(NCCO)c23)cc1 was read as ELG1 repair inh inconclusive, Rab9 prom act -0.7%, NPC1 prom act -5.5%, FLuc counter 0.4% and ELG1 genotox -15.8%.
